# Bioassay records: PubChem BioAssay, National Center for Advancing Translational Sciences (NCATS)
# TrxR1 substrate: substrates of rat thioredoxin reductase 1. AID 588456. purified TrxR1 substrate turnover, NADPH consumption readout. Potency, µM (series often up to 114 µM), without a hit: at the highest dose activity change, negative = substrate turnover. actives 0.01% (n = 390,000). O89049; further: potency means the concentration at half of the fitted maximal effect; nearly all actives have a fitted effect of over 50% in size
# Target sequence (O89049 whole entry, looked up): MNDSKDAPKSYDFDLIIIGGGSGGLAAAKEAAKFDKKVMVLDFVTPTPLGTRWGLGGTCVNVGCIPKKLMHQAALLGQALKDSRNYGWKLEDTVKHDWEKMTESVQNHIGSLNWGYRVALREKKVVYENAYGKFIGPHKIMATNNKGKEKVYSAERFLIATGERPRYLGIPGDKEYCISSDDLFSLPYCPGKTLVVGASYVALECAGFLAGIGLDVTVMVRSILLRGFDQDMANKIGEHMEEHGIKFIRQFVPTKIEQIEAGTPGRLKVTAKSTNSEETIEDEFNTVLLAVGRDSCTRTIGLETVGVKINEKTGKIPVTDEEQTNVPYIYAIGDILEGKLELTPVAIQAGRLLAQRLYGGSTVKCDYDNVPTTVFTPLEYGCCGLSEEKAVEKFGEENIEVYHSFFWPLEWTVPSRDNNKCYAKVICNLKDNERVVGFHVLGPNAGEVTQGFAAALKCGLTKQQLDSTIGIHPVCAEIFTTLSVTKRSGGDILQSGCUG
#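 Rat TrxR1, dispensed at 90 nM, was prereduced with 400 uM NADPH (final) for 5 min at ~22 deg C, then incubated with compound 15 min before 400 uM selenite. A first-read NADPH fluorescence drop versus no-compound background flagged substrates.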
# Integrin act MD: activators of alpha7 integrin expression for muscular dystrophy. alpha7betagal myoblasts, beta-gal FDG fluorescence, 48 h. Potency, µM (titrated, usually from 38.3 µM), inactives show at the highest dose activation, most hits filed as activators. actives 0.064% (n = 350,000). AID 624291;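 further: potency means the concentration at half of the fitted maximal effect; 100% = response of the positive control SU9516; nearly all actives have a fitted effect of over 60% in size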
#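 alpha7betagal+/- myoblasts (passage 13, 250/well) treated 48 h at 37C with compounds at 1:260 dilution of DMSO stock. Lysed, then beta-galactosidase activity read as FDG fluorescence (ex 480/em 540) after 30 min, with pre-read for autofluorescence.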
# LDHA inh: inhibitors of human lactate dehydrogenase A | P00338 | purified LDHA, NADH/diaphorase-resazurin fluorescence; stronger effect = lower value | activity change, % (values are at about 110 or 230 µM) | actives 0.15% (n = 480,000) | AID 1347041; in the data active means activity change below about -30%; inconclusive means mostly about -25% to -30%;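 further: plate controls were DMSO wells for no effect and wells without enzyme for full effect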
#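 Enzyme activity of human lactate dehydrogenase 5 (2 nM; 0.06 mM NADH, 0.2 mM pyruvate, 5 min, RT) is measured via a resazurin/diaphorase fluorescence readout of residual NADH.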
# GALK inhibitor: inhibitors of human galactokinase | P51570 | Purified GALK, Kinase-Glo residual ATP luminescence | Potency, µM (highest dose often 57.5 µM), without a hit: top-dose activity change, negative = inhibition, most hits filed as inhibitors | actives 0.007% (n = 270,000); further: potency means the concentration at half of the fitted maximal effect
#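 The enzyme phosphorylates galactose (100 uM) using ATP (35 uM); inhibition is detected as higher residual ATP, quantified by bioluminescence after 1 h reaction at room temperature, pH 8.0.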
# PI4K2A inh: blocks human PI4K2A kinase activity. Q9BTU6. purified PI4K2A, ADP-Glo luminescence, 1 h; stronger effect = lower value. activity change, negative = inhibition, % at 76.9 µM. actives 0.13% (n = 420,000). AID 1346378; in the data active means activity change below about -50%; inconclusive means mostly about -30% to -49%;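 further: -100% = wells without enzyme as full effect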
#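 In this quantitative HTS, ADP production by PI4K2A was quantified luminescently after 1 h at ambient temperature; 100 microM adenosine served as plate-quality control.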
# TrxR1 inh: blocks rat thioredoxin reductase 1 | O89049 | recombinant rTrxR1, NADPH fluorescence consumption, selenite substrate | Potency, µM (titrated, usually from 114 µM), without a hit: at the top dose activity change, negative = inhibition, actives largely listed as inhibitors | actives 1% (n = 390,000) | AID 588453; further: potency means the concentration at half of the fitted maximal effect; nearly all actives have a fitted effect of over 65% in size
#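 Rat TrxR1 (90 nM in the dispensed reagent) was pre-reduced with 400 uM NADPH for 5 min at room temperature, then incubated with compound for 15 min. After 400 uM selenite was added, NADPH fluorescence (Ex 340/Em 450 nm) was followed for 8 min.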
# The depositor's hits bear a star; ? = inconclusive; . = no result shown; [ ] = remark or other dose. This is a sample that favours compounds with a hit; in the whole collection about 1.1% have one here. Unless noted, the call rests on the fitted dose curve; in most records, active means well fitted curve in the direction sought with a large enough effect; inconclusive means small, poorly fitted or top-dose-only effect, or another doubt; inactive means no such curve, though single readings can be large; an effect the other way counts as inactive or inconclusive. Unless noted, on the % scale 0 is the no-effect control and ±100 the full control effect.
SMILES,TrxR1 substrate,Integrin act MD,LDHA inh,GALK inhibitor,PI4K2A inh,TrxR1 inh
COc1cc(/C=N/NC(=O)CNc2cccc(C(F)(F)F)c2)ccc1OC(=O)c1ccccc1F,.,.,-32*,.,.,.
O=C(NCCCOC1CCCCC1)C1CCCO1 (stereo unspecified),.,.,-1,.,.,.
Cc1ccc(OCC(=O)N(C)CC(=O)Nc2c(Cl)cccc2Cl)cc1C,.,.,-4,.,.,.
CN(C)C1(CN=Cc2cc(Cl)cc([N+](=O)[O-])c2O)CCCCC1,-3%,8.9µM*,7,16%,-1,-12%
C=CCSc1nc2c(c(=O)[nH]c(=O)n2C)n1CC(=C)C,.,.,-8,.,.,.
O=C(COC(=O)c1ccc([N+](=O)[O-])o1)NC1CCCCC1,-8%,?,18,.,-10,16µM*
Cc1ccc(F)c(NC(=O)CCNC(=O)c2cccs2)c1,.,.,-1,.,.,.
O=C(Oc1ccc(-c2cnc3ccccc3n2)cc1)c1ccco1,-2%,4%,-4,15%,-77*,-10%
C#Cc1cccc(NCC(=O)N2CCCCCCC2)c1,.,.,-1,.,.,.
O=C(NCc1ccccc1)c1nc(Cc2c[nH]c3ccccc23)no1,.,.,1,.,.,.
CCN(Cc1ccc(Cl)s1)C(=O)c1[nH]c2c(c1C)C(=O)CC(C)(C)C2,.,.,-11,.,.,.
O=C(N=Nc1c(O)[nH]c2ccccc12)c1cc(NS(=O)(=O)c2cccs2)cc(NS(=O)(=O)c2cccs2)c1,4%[57.1 µM],34%,-6,-2%,-51*,30%[57.1 µM]
CC(=O)c1cccc(NC(=O)c2cc(-c3ccc4c(c3)OCCO4)on2)c1,8%,.,-16,.,0,10%
Cc1ccc(C)c(C(=O)C(C)n2cnc3c2c(=O)n(C)c(=O)n3C)c1 (stereo unspecified),.,.,-5,.,.,.
COCCN(CCOC)Cc1c(O)ccc2c1O/C(=C\c1ccco1)C2=O,-26%,-6%,3,-2%,-8,79µM*
CC(C)N(C(=O)N1CCC(c2nc(-c3ccncc3)no2)CC1)C(C)C,3%,-24%,-1,1%,-72*,7%
COC(=O)c1cccn2cc(CN3CCN(S(=O)(=O)c4cccc(C(F)(F)F)c4)CC3)nc12,.,.,-7,.,.,.
O=C(CCc1c[nH]c2ccccc12)NCCC12CC3CC(CC(C3)C1)C2,.,.,10,.,.,.
Cc1oc(-c2ccc(C(=O)N3CCN(C)CC3)cc2)nc1CN1CCc2ccccc21,.,.,0,.,.,.
CC1(OC(=O)C2CCCC2)C(=O)C=C2C=C(c3ccsc3)N(Cc3ccco3)C=C2C1=O (stereo unspecified),-2%,8%,16,-1%,-22,32µM*
CCOc1ccc(CN(C)C(=O)Cn2nc(C(=O)O)c3ccccc3c2=O)cc1,.,.,1,.,.,.
Cc1c(CCCl)c(Cl)n2c(nc3ccccc32)c1C#N,12%,-39%,-11,.,-12,2.2µM*
Cc1ccc2nc(-c3cccnc3)cc(C(=O)Nc3cccc(C)n3)c2c1,.,.,-3,.,.,.
NS(=O)(=O)c1ccc(NC(=S)NC2CCCCCC2)cc1,-5%,-33%,-1,0%,-4,16µM*
Cc1ccc(S(=O)(=O)N2CCCC2C(=O)N2CCN(c3ccccc3)CC2)cc1 (stereo unspecified),.,.,.,.,3,.
SMILES,TrxR1 substrate,Integrin act MD,LDHA inh,GALK inhibitor,PI4K2A inh,TrxR1 inh
Cc1cccc(NC(=O)c2nc3ccccc3nc2N2CCOCC2)c1,.,.,-14,.,.,.
CC(c1ccccc1)c1nnc(NC(=O)Nc2ccccc2F)s1 (stereo unspecified),-2%,8%,-2,2%,-50*,20%
CN(C)c1ccc(-c2[nH][nH]c(=O)c2NC(=O)c2ccc3ccccc3n2)cc1,.,.,15,.,-65*,.
CS(=O)(=O)N(CC(=O)NC1CCCCC1)Cc1ccc(F)cc1,-17%[57.1 µM],21%,0,-1%,-1,37%[57.1 µM]
CN1CCN(c2cc(=O)n(C3CCCCC3)c(=O)[nH]2)CC1,4%[57.1 µM],4%,-1,1%,-1,25µM*
CSc1nc(O)c(C(c2ccc(O)cc2)c2c(O)nc(SC)[nH]c2=O)c(=O)[nH]1,2%,-29%,-8,5%,-9,8.9µM*
Cc1nn(C(=O)C2CCCN2S(=O)(=O)c2ccc(F)cc2)c(C)c1Sc1ccccc1 (stereo unspecified),.,.,-34*,.,.,.
CCCC(=O)Nc1cccc(-c2nc3cc(C)cc(C)c3o2)c1C,.,.,0,.,.,.
CCN(CC)S(=O)(=O)c1ccc(C(=O)NNC2=NS(=O)(=O)c3ccccc32)cc1,-8%,14%,2,-1%,0,-1%
CN(C)c1cccc2c(/C=N/O)ccc(N(C)C)c12,0%[57.1 µM],-10%,21,-2%,1,5%[57.1 µM]
Cc1ccc(CCNC(=O)c2nn(C)c3c2CS(=O)(=O)c2ccccc2-3)cc1,-5%,30%,-7,6%,3,9%
CCCC(O)(CCN1CCOCC1)c1ccc(Br)cc1 (stereo unspecified),-6%,7%,0,0%,-2,35µM*
CC(C)(C)OC(=O)N[C@@H](Cc1ccccc1)c1nnc(S(=O)(=O)Cc2cccc(F)c2)o1,-9%,-62%,0,5%,49,0.63µM*
CCOC(=O)CNC(=O)c1sc2ncnc(N3CCc4ccccc4C3)c2c1C,-7%,-10%,-2,-3%,-2,-18%
CC(C)Cc1nnc(NC(=O)c2nn(Cc3ccccc3)c(=O)c3ccccc23)s1,.,.,8,.,.,.
O=C1/C(=C\c2ccc(Cl)c(Cl)c2)CN(C(=O)CCN2CCOCC2)C/C1=C/c1ccc(Cl)c(Cl)c1,11%[57.1 µM],-53%,-5,.,-8,1.4µM*
COc1cc(/C=C2\C(=O)N(c3cccc(C(=O)O)c3)N=C2C)ccc1OCc1ccccc1,.,16%,8,.,-59*,.
O=C(CCc1ccccc1)Nc1cccc2cccnc12,.,.,5,.,.,.
CN(C)/N=C/c1ccc(Sc2ccc([N+](=O)[O-])cc2[N+](=O)[O-])o1,-5%,-36%,-3,0%,12,50µM*
Cc1nn(-c2cccc(Cl)c2)c2c1C(c1cccnc1)C(C#N)=C(N)O2 (stereo unspecified),-8%,48%,23,2%,-51*,?
CCn1c(C)nc2cc(-c3nc4n(n3)Cc3ccccc3-4)ccc21,37%,3%,2,10%,-69*,2%
COc1ccc(NC(C)=O)cc1S(=O)(=O)N1CCn2cccc2C1C (stereo unspecified),-11%,-37%,1,.,0,50µM*
Cc1ccc(NC(=O)c2nc(S(=O)(=O)Cc3ccccc3F)ncc2Cl)cc1,9%,.,-3,.,.,2.8µM*
Cc1ccc(CNC(=O)CCC2CCCN(C(=O)c3ccc4c(c3)OCO4)C2)o1 (stereo unspecified),-4%,-25%,-1,0%,0,71µM*
COCCNC(=O)NC(=O)COC(=O)c1ccc(COc2ccc3c(C)cc(=O)oc3c2)cc1,.,.,-5,.,.,.
N#CC1=C(N)C(C#N)(C#N)C2(CCC3(CC2)OCCO3)C2CC3(CC=C12)OCCO3 (stereo unspecified),6%,8%,19,0%,-5,89µM*
